# Source: PubChem BioAssay (EPA / NIEHS)
# Activity calls are given as the source filed them. Rule for the calls: active = hit-call score of the fitted dose curve at least 0.9, where 1 is the maximum; inactive = score below 0.9.
# Key:
# [1] = CEETOX_H295R_TESTO: CeeTox H295R High-throughput Steroidogenesis Assay for Testosterone (TESTO) (AID 2283457); conditions: actives raise or lower the signal;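 for AC50: cells exposed to chemicals for 48 h before medium collection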
# Experimental: CEETOX_H295R is a cell-based, multiplexed-readout assay that uses H295R, a human adrenal gland cell line, with measurements taken at 48 hours after chemical dosing in a 96-well plate.CEETOX_H295R_TESTO is one of 23 assay component(s) measured or calculated from the CEETOX_H295R assay. It is designed to make measurements of hormone induction, a form of inducible reporter, as detected with […] by HPLC-MS-MS technology.Data from the assay component CEETOX_H295R_TESTO was analyzed into 1 assay endpoint. This assay endpoint, CEETOX_H295R_TESTO, was analyzed with bidirectional fitting relative to DMSO as the negative control and baseline of activity. Using a type of inducible reporter, gain or loss-of-signal activity using HPLC-MS-MS was used to understand synthesis of Testosterone in H295R cell line at 48hr of chemical exposure. To generalize the intended target to other relatable targets, this assay endpoint is annotated to the steroid hormone intended target family, where the subfamily is androgens.
# Cell culture and media preparation procedures were conducted in accordance with OECD Test No. 456 guidelines, with minor modifications. H295R cells (ATCC CRL-2128) were expanded for 5 passages and frozen in batches in liquid nitrogen. Prior to the steroidogenesis assay, H295R cells were thawed and passed at least 4 times. The maximum passage was 10. Cells were maintained in a 1:1 mixture of DMEM/F12 supplemented with 5ml/L ITS+ Premix (BD Bioscience) and 12.5 ml/L Nu-Serum (BD Bioscience). After seeding cells into 96-well plates at 50-60% confluency, cells were allowed to adhere overnight. […] Test chemicals were incubated for 48 hours, then the medium was removed and split into 2 vials containing approximately 75uL each, and stored at -80 C prior to hormone analysis. For steroid quantification, media samples were shipped to OpAns, LLC (Durham, NC) on dry ice, and samples were thawed to room temperature prior to liquid-liquid extraction. Steroid hormones were extracted from media samples using methyl tertbutyl ether (MTBE). An extra derivatization with dansyl chloride was included for estrogen (estrone and estradiol) detection only. Steroid hormones were separated by HPLC, eluted using a reverse phase C18 gradient with electrospray positive ionization, followed by quantification by tandem mass spectrometry (MS/MS). Data were acquired on a MassHunter Workstation Acquisition version B03.01 (Agilent Technologies, Inc.) and processed using MassHunter Quantitative Analysis for QQQ. Accuracy was determined for each hormone analyte from 3 standards to determine upper and lower limits of quantification (ULOQ and LLOQ, respectively) using a 7-point standard curve. Precision and accuracy of the extraction and quantification methods were calculated as the percent relative standard deviation (%RSD) of the spiked standards and percent spiked standard recovered, respectively. […] Test medium was removed following chemical exposure, and cell viability was evaluated in the same wells by MTT. MTT procedures were as follows: after removal of test medium, 500 uL of 0.5 mg/ml of 3-[4,5-dimethylthiazol-2-y]2,5-diphenyltetrazoliumbromide solution was added to the cells. Following a 4-hour incubation at 37 C and 5% CO2 to allow formazan-crystal formation, the MTT solution was removed and blue formazan salt crystals were solubilized using 500uL anhydrous isopropanol with shaking for 20 minutes. Absorbance was read at 570 and 650nm using a Packard Fusion microplate reader. Background correction of absorbance units was used to determine percent change relative to controls. […] When a test chemical reduced cell viability to 20% - 70%, the test chemical was diluted 10-fold and re-evaluated, but if cell viability was <20%, then the test chemical was diluted 100-fold and re-evaluated. Test chemical dilutions were made until cell viability was >/=70%. MTT assays were also conducted for duplicates of all concentrations of chemicals tested in concentration-response studies. […]
# [2] = read-out: Forkhead box O3 (FOXO3), FOXO3 (gene 2309); assay: LTEA_HepaRG_FOXO3: Life Technologies and Expression Analysis (LTEA) Assay for Forkhead box O3 (FOXO3) using HepaRG (AID 2283459); conditions: mRNA level, 48 h; actives raise or lower the signal
# Summary of the method: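 Differentiated human HepaRG cells, 48 h post-plating, exposed in duplicate for 48 h in serum-free induction medium; 8-point half-log series from 100 uM in 0.5% DMSO. FOXO3 mRNA by TaqMan qRT-PCR, normalized to ACTB/GAPDH/POLR2A; bidirectional fit versus DMSO.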
# [3] = read-out: ABC Transporter (ABCB1), ABCB1 (gene 5243); assay: LTEA_HepaRG_ABCB1: Life Technologies and Expression Analysis (LTEA) Assay for ABC Transporter (ABCB1) using HepaRG (AID 2283460); conditions: mRNA level, 48 h; actives raise or lower the signal
# Summary of the method: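 HepaRG cells exposed in duplicate for 48 h in serum-free induction medium to eight half-log concentrations up to 100 uM in 0.5% DMSO. ABCB1 mRNA quantified by qRT-PCR, normalised to ACTB, GAPDH and POLR2A; fitted bidirectionally versus DMSO.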
# [4] = read-out: growth arrest and DNA damage 45 (GADD45B), GADD45B (gene 4616); assay: LTEA_HepaRG_GADD45B: Life Technologies and Expression Analysis (LTEA) Assay for growth arrest and DNA damage 45 (GADD45B) using HepaRG (AID 2283461); conditions: mRNA level, 48 h; actives raise or lower the signal
# Summary of the method: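 Human HepaRG monolayers receive chemicals for 48 h at eight half-log concentrations, highest 100 uM, in 0.5% DMSO. Expression is measured by TaqMan qRT-PCR and normalized to ACTB, GAPDH and POLR2A.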
# [5] = read-out: ABC Transporter (ABCC3), ABCC3 (gene 8714); assay: LTEA_HepaRG_ABCC3: Life Technologies and Expression Analysis (LTEA) Assay for ABC Transporter (ABCC3) using HepaRG (AID 2283462); conditions: mRNA level, 48 h; actives raise or lower the signal
# Summary of the method: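 Transcriptional change of ABCC3 in HepaRG after 48 h treatment, determined by qRT-PCR normalized to endogenous controls. Concentrations spanned eight half-log steps to 100 uM in 0.5% DMSO.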
# [6] = read-out: ABC Transporter (ABCB11), ABCB11 (gene 8647); assay: LTEA_HepaRG_ABCB11: Life Technologies and Expression Analysis (LTEA) Assay for ABC Transporter (ABCB11) using HepaRG (AID 2283463); conditions: mRNA level, 48 h; actives raise or lower the signal
# Summary of the method: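 Differentiated human HepaRG cells in serum-free induction medium, dosed in duplicate for 48 h. Eight-point half-log series from 100 uM in 0.5% DMSO; ABCB11 mRNA by qRT-PCR, normalized to ACTB, GAPDH, POLR2A, fitted bidirectionally versus DMSO.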
# [7] = read-out: ABC Transporter (ABCC2), ABCC2 (gene 1244); assay: LTEA_HepaRG_ABCC2: Life Technologies and Expression Analysis (LTEA) Assay for ABC Transporter (ABCC2) using HepaRG (AID 2283464); conditions: mRNA level, 48 h; actives raise or lower the signal
# Summary of the method: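 After plating and 48 h culture, HepaRG medium is replaced with serum-free induction medium and chemicals are added (8 concentrations, max 100 uM, 0.5% DMSO) for 48 h. Total RNA then undergoes qRT-PCR for ABCC2 with housekeeping normalization.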
# [8] = read-out: Broad substrate specificity ATP-binding cassette transporter ABCG2 (Homo sapiens) (UniProt Q9UNQ0); assay: LTEA_HepaRG_ABCG2: Life Technologies and Expression Analysis (LTEA) Assay for ABC Transporter (ABCG2) using HepaRG (AID 2283465); conditions: mRNA level, 48 h; actives raise or lower the signal
# Summary of the method: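 Differentiated HepaRG cells were exposed for 48 h in serum-free induction medium to 8 half-log concentrations, top 100 uM, in 0.5% DMSO. ABCG2 mRNA was measured by qRT-PCR, normalized to ACTB, GAPDH and POLR2A, with bidirectional fitting versus DMSO.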
# [9] = read-out: ATP-citrate lyase (ACLY), ACLY (gene 47); assay: LTEA_HepaRG_ACLY: Life Technologies and Expression Analysis (LTEA) Assay for ATP-citrate lyase (ACLY) using HepaRG (AID 2283466); conditions: mRNA level, 48 h; actives raise or lower the signal
# Summary of the method: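 Differentiated HepaRG cells exposed 48 h in serum-free induction medium to eight half-log concentrations up to 100 uM in 0.5% DMSO, duplicates. Transcript measured by Fluidigm TaqMan qRT-PCR, normalized to ACTB, GAPDH, POLR2A; bidirectional fit versus DMSO.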
# [10] = read-out: growth arrest and DNA damage 45 (GADD45A), GADD45A (gene 1647); assay: LTEA_HepaRG_GADD45A: Life Technologies and Expression Analysis (LTEA) Assay for growth arrest and DNA damage 45 (GADD45A) using HepaRG (AID 2283458); conditions: mRNA level, 48 h; actives raise or lower the signal
# Summary of the method: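 Human HepaRG liver cells are treated in duplicate for 48 h with chemicals in 0.5% DMSO, highest concentration 100 uM. Expression is read by qRT-PCR and analyzed in both directions against vehicle.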
# Broad substrate specificity ATP-binding cassette transporter ABCG2 (Homo sapiens), sequence (Q9UNQ0 whole entry, looked up): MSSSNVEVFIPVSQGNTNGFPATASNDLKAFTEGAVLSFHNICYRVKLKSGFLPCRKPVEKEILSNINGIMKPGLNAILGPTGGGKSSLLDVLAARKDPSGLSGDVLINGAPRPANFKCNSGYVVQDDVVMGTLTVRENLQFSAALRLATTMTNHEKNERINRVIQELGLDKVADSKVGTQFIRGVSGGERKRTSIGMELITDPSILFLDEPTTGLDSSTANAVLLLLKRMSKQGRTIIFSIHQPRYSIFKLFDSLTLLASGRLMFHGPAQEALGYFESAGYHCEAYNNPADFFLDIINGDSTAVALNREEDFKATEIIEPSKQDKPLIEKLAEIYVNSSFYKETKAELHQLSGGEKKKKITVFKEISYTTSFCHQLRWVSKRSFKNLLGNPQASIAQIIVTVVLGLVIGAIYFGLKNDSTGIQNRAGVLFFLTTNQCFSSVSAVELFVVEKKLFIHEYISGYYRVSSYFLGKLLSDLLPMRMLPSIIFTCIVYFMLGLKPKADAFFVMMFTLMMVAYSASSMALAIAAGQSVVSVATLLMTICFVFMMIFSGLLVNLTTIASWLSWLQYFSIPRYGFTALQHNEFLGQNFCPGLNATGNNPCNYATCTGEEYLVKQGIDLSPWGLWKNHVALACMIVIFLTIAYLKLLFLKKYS
SMILES,AC50 [1],outcome [2],AC50 [3],outcome [4],outcome [5],outcome [6],AC50 [7],outcome [8],outcome [9],outcome [10],outcome [3],outcome [7],AC50 [6],AC50 [8],AC50 [4],AC50 [10],AC50 [2],outcome [1]
Cc1ccccc1CO[C@@H]1C[C@@]2(C(C)C)CC[C@]1(C)O2,35 µM (active),inactive,50 µM (active),inactive,inactive,inactive,75.1 µM (active),inactive,inactive,–,–,–,–,–,–,–,–,–
COc1ccc(O)c(C(C)(C)C)c1,–,inactive,–,inactive,inactive,inactive,–,inactive,inactive,inactive,inactive,inactive,–,–,–,–,–,–
Cc1ccc(O)c(C)c1,–,inactive,–,inactive,inactive,inactive,–,inactive,inactive,inactive,inactive,inactive,–,–,–,–,–,–
CCC(C)(c1ccc(O)cc1)c1ccc(O)cc1,–,inactive,–,inactive,inactive,–,–,inactive,inactive,inactive,inactive,inactive,88.1 µM (active),–,–,–,–,–
N#Cc1ccc(N(CC(N)=O)CC(F)(F)F)cc1C(F)(F)F,–,inactive,9.92 µM (active),inactive,inactive,–,–,inactive,inactive,inactive,–,inactive,0.353 µM (active),–,–,–,–,–
c1cc2ccc3cccc4ccc(c1)c2c34,29.5 µM (active),inactive,–,inactive,inactive,inactive,–,–,inactive,inactive,inactive,inactive,–,4.08 µM (active),–,–,–,–
O=S(=O)(O)C(F)(F)C(F)(F)C(F)(F)C(F)(F)C(F)(F)C(F)(F)F,–,inactive,–,inactive,inactive,inactive,–,inactive,inactive,inactive,inactive,inactive,–,–,–,–,–,–
C=CC(N)=O,–,inactive,–,inactive,inactive,inactive,–,inactive,inactive,inactive,inactive,inactive,–,–,–,–,–,–
CCC(=O)O[C@H]1CC[C@H]2[C@@H]3CCC4=CC(=O)CC[C@]4(C)[C@H]3CC[C@]12C,3.77 µM (active),inactive,–,–,inactive,–,–,inactive,inactive,–,inactive,inactive,9.78 µM (active),–,0.101 µM (active),–,–,–
CCC(C)c1cc([N+](=O)[O-])cc([N+](=O)[O-])c1O (stereo unspecified),–,–,1.39 µM (active),–,inactive,–,1.46 µM (active),inactive,inactive,–,–,–,1.29 µM (active),–,10.7 µM (active),1.07 µM (active),1.77 µM (active),–
CN(C)CCO,–,inactive,–,inactive,inactive,inactive,–,inactive,inactive,–,inactive,inactive,–,–,–,–,–,–
Clc1ccc(C(Cl)(Cl)Cl)cc1,–,inactive,–,inactive,inactive,inactive,–,inactive,inactive,inactive,inactive,inactive,–,–,–,–,–,–
CC1=C2C[C@H]3[C@@H](CC=C4C[C@@H](O)CC[C@@]43C)[C@@H]2CC[C@]12O[C@@H]1C[C@H](C)CN[C@H]1[C@H]2C,–,inactive,–,inactive,inactive,inactive,–,–,inactive,inactive,inactive,inactive,–,12.1 µM (active),–,–,–,inactive
CC#Cc1cc(C)nc(Nc2ccccc2)n1,–,–,–,–,inactive,–,–,–,inactive,inactive,inactive,inactive,9.09 µM (active),29.9 µM (active),19.2 µM (active),–,7.38 µM (active),–
O=C(NC(=O)c1c(F)cccc1F)Nc1cc(Cl)c(OC(F)(F)C(F)F)c(Cl)c1,–,inactive,–,inactive,inactive,–,–,inactive,inactive,–,inactive,inactive,50 µM (active),–,–,–,–,inactive
